GLA spleen mod = inhibitors or activators of human alpha-galactosidase in spleen homogenate. AID 2107. human spleen homogenate, 4MU-alpha-Gal fluorescence, 40 min. Potency, µM (series often up to 80 µM), for inactives: at the highest dose activity change, negative = inhibition, hits mostly inhibitors. hit rate 0.008% among 240,000;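 further: potency means the concentration at half of the fitted maximal effect; 0% = enzyme with vehicle and -100% = no enzyme basal signal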
Target sequence (P06280 32-429 limits assumed): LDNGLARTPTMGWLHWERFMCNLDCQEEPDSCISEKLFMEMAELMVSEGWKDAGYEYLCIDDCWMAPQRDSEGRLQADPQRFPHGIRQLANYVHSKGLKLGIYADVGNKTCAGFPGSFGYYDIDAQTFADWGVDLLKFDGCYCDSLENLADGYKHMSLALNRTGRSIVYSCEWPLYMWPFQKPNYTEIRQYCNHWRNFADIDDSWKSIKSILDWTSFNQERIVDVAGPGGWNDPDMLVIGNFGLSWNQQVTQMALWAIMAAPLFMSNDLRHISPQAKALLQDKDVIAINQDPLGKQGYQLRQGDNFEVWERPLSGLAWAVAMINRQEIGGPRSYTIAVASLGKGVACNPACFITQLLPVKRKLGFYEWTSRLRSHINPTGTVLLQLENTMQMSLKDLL
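qHTS titration in buffer at pH 5.0. Alpha-galactosidase activity in spleen homogenate was measured via 4-methylumbelliferone release from 1 mM fluorogenic substrate after 40 min at 37C and a pH 10 stop. AC50 came from Hill fits of control-normalized data.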
GLA inh pH 4.5 = alpha-galactosidase A (human) inhibition, pH 4.5. P06280. purified enzyme, 4-MU-alpha-Gal fluorescence, pH 4.5. activity change, negative = inhibition, % at 105 µM. 230,000 tested, under 10 active. AID 1467;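 further: 0% = full activity with enzyme and -100% = basal without enzyme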
GAA glycogen = alters human alpha-glucosidase cleavage of glycogen. hit rate 0.38% among 300,000. recombinant GAA, glycogen substrate, Amplex Red glucose oxidase fluorescence. Potency, µM (highest dose often 76.4 µM), inactives show at the highest dose activity change, negative = inhibition, usual class: inhibitors. P10253;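 further: potency means the concentration at half of the fitted maximal effect; 0% = full enzyme reaction and -100% = no-enzyme basal signal; the screen sought inhibitors and activators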
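Natural-substrate format: glycogen cleavage by 4 nM human enzyme, glucose read by Amplex Red coupling (Ex 573, Em 610 nm). Normalized to enzyme and no-enzyme controls.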
aGlu spleen mod = lysosomal alpha-glucosidase (human) modulation; Potency, µM (series often up to 79.9 µM), without a hit: top-dose activity change, negative = inhibition, actives largely listed as inhibitors; hit rate 0.006% among 240,000; human spleen homogenate, 4-MU-alpha-glucoside fluorescence; AID 2112;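 further: potency means the concentration at half of the fitted maximal effect; 0% = enzyme with vehicle and -100% = no enzyme basal signal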
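AC50 values come from Hill-equation fits of concentration-response data, normalized to no-enzyme and full-activity controls. Enzyme source: 1 ug human spleen homogenate; 1 mM fluorogenic 4-MU glucoside, pH 5.0 citrate buffer, 37 C, 40 min.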
N370S GC mod = inhibits or activates N370S mutant glucocerebrosidase; P04062; N370S GC spleen homogenate, 4MU-glucoside fluorescence; Potency, µM (top dose mostly 59.4 µM), for the others: top-dose activity change, negative = inhibition, most hits filed as inhibitors; hit rate 0.092% among 330,000;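 further: potency means the concentration at half of the fitted maximal effect; 0% = full enzyme activity and -100% = no enzyme basal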
GAA inh = alpha-glucosidase (human) inhibition. purified human GAA, 4-MU-alpha-glucoside fluorescence. hit rate 0.005% among 200,000. Potency, µM (series often up to 76.9 µM), inactives show at the top dose activity change, negative = inhibition, most hits filed as inhibitors;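 further: potency means the concentration at half of the fitted maximal effect; plate controls were uninhibited enzyme wells for no effect and no-enzyme background for full effect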
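Fluorescence at Ex 365/Em 440 nm from 4-methylumbelliferone reported enzyme activity after 20 min at room temperature. Reactions used 4 nM enzyme and 400 uM substrate at pH 5.0; curves fitted with the Hill equation.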
* hit, by the source's call; [ ] = dose if it differs, or a comment. Only some compounds are listed: those with a hit (about 0.43% of all), similar ones and a draw of the others. The call rests on the fitted dose curve; in most records, active means well fitted curve in the direction sought with a large enough effect; inconclusive means small, poorly fitted or top-dose-only effect, or another doubt; inactive means no such curve, though single readings can be large; an effect the other way counts as inactive or inconclusive.

For COc1ccccc1N1CCN(/N=C/c2cccc(O)c2)CC1 the results were GLA spleen mod -2%, GLA inh pH 4.5 -14, GAA glycogen 9.9µM*, aGlu spleen mod 2%, N370S GC mod 1% and GAA inh -10%.
CCCOC(=O)c1cccc(NC(=O)CSc2nnc3cc(C)c4ccccc4n23)c1 was read as GAA glycogen -7%[76.3 µM].
`Cc1ccc(CNc2ncc(-c3ccc4c(c3)OCO4)n2C)cc1` gave GLA spleen mod -5%, GLA inh pH 4.5 -9, GAA glycogen 20µM*, aGlu spleen mod -4%, N370S GC mod 1% and GAA inh -3%.
For CN(C)C(=O)n1nnnc1Cc1ccc(-c2ccccc2)cc1 the results were GLA spleen mod -4%, GLA inh pH 4.5 -4, aGlu spleen mod 4% and N370S GC mod -21%.
For CC(C)[C@H](NC(=O)[C@H](CC(=O)O)NC(=O)CNC(=O)[C@@H](N)CCCN=C(N)N)C(=O)O the results were GLA spleen mod -5%, aGlu spleen mod 3% and N370S GC mod -8%.
For Clc1ccc(-c2nc3ccccn3c2CN2CCOCC2)cc1 the results were GLA spleen mod -9%, GLA inh pH 4.5 -11, GAA glycogen 0%, aGlu spleen mod -8%, N370S GC mod -11% and GAA inh inconclusive.
For CC(=C/c1ccccc1)/C=N/n1c(-c2ccco2)n[nH]c1=S the results were GLA spleen mod -4%, GLA inh pH 4.5 -13, GAA glycogen 25µM*, aGlu spleen mod -1%, N370S GC mod 21% and GAA inh -15%.
Screening CCCC/C=C/[C@H](c1ccccc1)[C@H](CO)Cc1cnc2ccccc2c1 returned GLA spleen mod 10%, aGlu spleen mod -9% and N370S GC mod 13%.
Cc1ccn2c(NCc3ccccc3)c(-c3cccs3)nc2c1 was read as GLA spleen mod 14%, GLA inh pH 4.5 7, GAA glycogen inconclusive, aGlu spleen mod 3%, N370S GC mod 11µM* and GAA inh -21%.
Screening CN(C)c1ccc(-c2ccc(C3C4C=CCCC4(C)C(=O)N3Cc3ccccc3)c(F)c2)cc1 (centres undefined) returned GLA spleen mod -1%, aGlu spleen mod -9% and N370S GC mod -1%.
CC1=Nc2ccccc2N=C(N)C1c1ccccc1 (centres undefined) was read as GLA spleen mod 9%, GLA inh pH 4.5 3, GAA glycogen 16µM*, aGlu spleen mod 5%, N370S GC mod -6% and GAA inh 3%.
For Cc1ccc(N/C=C2/Sc3ccccc3NC2=O)cc1 the results were GLA spleen mod 3%, GLA inh pH 4.5 7, GAA glycogen inconclusive, aGlu spleen mod -8%, N370S GC mod -3% and GAA inh 9%.
`Cc1ccn2c(Nc3ccc4c(c3)OCO4)c(-c3ccc(Cl)cc3)nc2c1` gave GAA glycogen -13%[76.3 µM].
`CC(C)(C)C1CCC2(CC1)C(C#N)=C(SCC(=O)Nc1ccccc1)NC(=O)C2C#N` (centres undefined) gave GLA spleen mod -1%, GLA inh pH 4.5 -18, GAA glycogen inconclusive, aGlu spleen mod 3%, N370S GC mod inconclusive and GAA inh inconclusive.
Screening CCCC(=O)NC(=S)Nc1ccccc1C(=O)OC returned GLA spleen mod -6%, GLA inh pH 4.5 4, GAA glycogen -4%, aGlu spleen mod -9%, N370S GC mod 7%[12.8 µM] and GAA inh 1%.
Screening COc1cc(O)c2c(c1)oc(=O)c1c3cc(O)c(O)cc3oc21 returned GLA spleen mod 1%, aGlu spleen mod -10% and N370S GC mod -23%.
Cc1ccc(OCCSc2nc3ccccc3n2CC(=O)N2CCCCC2)c(C)c1 was read as GAA glycogen -9%[76.3 µM].
For COC(=O)[C@H](Cc1ccccc1)NC(=O)O[C@@H]1C(=O)c2ccc(OC)cc2O[C@H]1c1ccc2c(c1)OCO2 the results were GLA spleen mod -18%, GLA inh pH 4.5 -11, aGlu spleen mod -2% and N370S GC mod 5%.
`CC[C@H](C)[C@H](NC(=O)[C@H](Cc1ccc(O)cc1)NC(=O)[C@@H](NC(=O)[C@@H](N)CCCN=C(N)N)C(C)C)C(=O)N[C@@H](Cc1cnc[nH]1)C(=O)N1CCC[C@H]1C(=O)N[C@@H](Cc1ccccc1)C(=O)O` gave GLA spleen mod -1%, aGlu spleen mod 2% and N370S GC mod -3%.
`CC(=O)N1CCN(c2ccc(NCc3ccc(C)s3)cc2)CC1` gave GLA spleen mod -3%, GLA inh pH 4.5 2, GAA glycogen 16µM*, aGlu spleen mod -7%, N370S GC mod -12% and GAA inh -2%[15.4 µM].
COc1cc(C2NC(=O)NC(C)=C2C(=O)OCc2ccc(C)cc2)cc(OC)c1O (centres undefined) was read as GLA spleen mod 8%, GLA inh pH 4.5 4, GAA glycogen 9.9µM*, aGlu spleen mod 10%, N370S GC mod 0% and GAA inh 1%.
Screening CCOc1ccccc1NC(=O)c1c(NC(=O)COc2ccccc2)sc2c1CCCCC2 returned GAA glycogen -2%[76.3 µM].
For CCOc1cc(/C=C/c2cc(C(F)(F)F)[nH]c(=O)n2)ccc1O the results were GLA spleen mod 3%, GLA inh pH 4.5 -10, GAA glycogen 7.9µM*, aGlu spleen mod -5%, N370S GC mod -16% and GAA inh -9%.
OCCCNC(=S)Nc1ccc(Nc2ccccc2)cc1 was read as GLA spleen mod -3%, GLA inh pH 4.5 3, GAA glycogen 14µM*, aGlu spleen mod 1%, N370S GC mod -15% and GAA inh -8%.
COc1cccc(-c2nc(NCCc3c[nH]c4ccc(OC)cc34)c3ccccc3n2)c1 was read as GLA spleen mod 8%, GLA inh pH 4.5 -2, aGlu spleen mod 2% and N370S GC mod 14µM*.
For Cc1ccc(Nc2nc(-c3c(C)nc4ccccn34)cs2)cc1 the results were GLA spleen mod 9%, GLA inh pH 4.5 -7, GAA glycogen 28µM*, aGlu spleen mod 6%, N370S GC mod -10% and GAA inh -7%.
`Cc1ccc([N+](=O)[O-])cc1-c1[nH]c(-c2ccc(O)c(O)c2)nc1-c1ccccc1` gave GLA spleen mod 4%, GLA inh pH 4.5 7, GAA glycogen 14µM*, aGlu spleen mod 1%, N370S GC mod inconclusive and GAA inh -14%.
For Nc1ccc2nc(-c3cc(Cl)c(N)c(Cl)c3)[nH]c2c1 the results were GLA spleen mod -3%, GLA inh pH 4.5 0, GAA glycogen 12µM*, aGlu spleen mod -1%, N370S GC mod 1% and GAA inh 4%.

Screening results: PubChem, National Center for Advancing Translational Sciences (NCATS)
